PI4K2A inh = qHTS for small molecular inhibitors of PI4K2A. AID 1346378, 2018. activity change, negative = inhibition, % at 76.9 µM. purified PI4K2A, ADP-Glo luminescence, 1 h; hits give low values. Phosphatidylinositol 4-kinase type 2-alpha (Homo sapiens), Q9BTU6. hit rate 0.13% among 420,000; in the data active = activity change below about -50%; inconclusive = mostly about -30% to -49%
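In this quantitative HTS, ADP production by PI4K2A was quantified luminescently after 1 h at ambient temperature; 100 microM adenosine served as plate-quality control.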
PLK1 PBD block = qHTS for Inhibitors of PLK1-PDB (polo-like kinase 1 - polo-box domain): Primary Screen; Plk1 PBD binding of FITC phosphopeptide, fluorescence polarization; hit rate 2.8% among 360,000; AID 720504, 2013; Potency, µM, usual class: inhibitors; Serine/threonine-protein kinase PLK1 (Homo sapiens), P53350; also: series mostly up to about 57 µM; nearly all actives have a fitted effect of over 65% in size
Target sequence (P53350 whole entry, looked up, the tested form may be a part): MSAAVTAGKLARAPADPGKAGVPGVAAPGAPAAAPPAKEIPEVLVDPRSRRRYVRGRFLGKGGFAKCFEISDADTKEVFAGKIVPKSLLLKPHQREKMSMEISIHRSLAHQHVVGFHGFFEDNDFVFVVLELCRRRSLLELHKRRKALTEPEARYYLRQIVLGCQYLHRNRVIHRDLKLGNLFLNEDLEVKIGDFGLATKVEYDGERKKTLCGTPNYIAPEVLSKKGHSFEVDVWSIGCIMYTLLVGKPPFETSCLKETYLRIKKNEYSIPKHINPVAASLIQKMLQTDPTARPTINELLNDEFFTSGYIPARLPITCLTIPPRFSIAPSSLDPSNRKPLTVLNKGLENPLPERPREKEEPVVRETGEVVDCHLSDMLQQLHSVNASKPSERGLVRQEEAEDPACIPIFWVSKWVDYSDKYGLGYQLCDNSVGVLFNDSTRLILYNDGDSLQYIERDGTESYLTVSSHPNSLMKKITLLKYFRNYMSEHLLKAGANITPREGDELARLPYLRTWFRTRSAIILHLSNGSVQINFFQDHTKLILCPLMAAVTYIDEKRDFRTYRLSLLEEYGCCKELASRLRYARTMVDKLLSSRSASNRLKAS
VDR inhibitor = Inhibitors of the vitamin D receptor (VDR): qHTS; Vitamin D3 receptor (Homo sapiens), P11473; VDR-SRC2-3 peptide fluorescence polarization, 2 h; Potency, µM, actives largely listed as inhibitors; hit rate 0.93% among 400,000
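The screen uses fluorescence polarization to detect compounds that interfere with recruitment of the SRC2-3 coactivator peptide to VDR; plates are read after 2 h at room temperature.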
KAT2A inh = qHTS Assay for Inhibitors of GCN5L2. Histone acetyltransferase KAT2A (Homo sapiens), Q92830. GCN5L2 HAT assay, ThioGlo1 CoA-SH fluorescence. Potency, µM (doses to about 58.9 µM), most hits filed as inhibitors. hit rate 0.21% among 390,000. AID 504327, 2011
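Compounds, pin-transferred from DMSO stocks, meet 20nM GCN5L2 for 15 min before the reaction begins with H3(1-25) peptide (75uM) and acetyl-CoA (70uM). Thiol-reactive ThioGlo1 reports CoA release over 20 min at room temperature.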
GLS inh = qHTS for Inhibitors of Glutaminase (GLS); Glutaminase kidney isoform, mitochondrial (Homo sapiens), O94925; hit rate 0.21% among 410,000; GLS enzymatic activity, qHTS titration; Potency, µM (doses to about 45.5 µM), hits mostly inhibitors
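Read-out is an Amplex red fluorescence increase coupled through glutamate oxidase and HRP, measured before and after 30 min room-temperature incubation. hKGA is in 45 mM KH2PO4 (pH 8.2) with 0.02% Tween-20; glutamine added as 1mM solution.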
Numbers stand for hits; . = inactive; ? = inconclusive; / = not tested or not shown; ! = not confirmed by another sample; [ ] = dose if it differs, or a comment. The list is not random: actives were taken first. Their share in the collection is about 3.1%. Unless noted, calls follow the shape of the dose curve; as a rule, active = well fitted curve in the direction sought with a large enough effect; inconclusive = small, poorly fitted or top-dose-only effect, or another doubt; inactive = no such curve, though single readings can be large; an effect the other way counts as inactive or inconclusive.

SMILES	PI4K2A inh	PLK1 PBD block	VDR inhibitor	KAT2A inh	GLS inh
O=C(NCc1cccs1)C1CCN(S(=O)(=O)c2ccc([N+](=O)[O-])cc2)CC1	.	/	/	/	/
COc1cc(NC(=O)NC(C)c2c(-n3cccc3)sc3c2CCN(C)C3)cc(OC)c1 (stereo unspecified)	.	/	.	.	.
CC(C)c1cccc(-c2ccc3c(c2)S(=O)(=O)c2cccc(C(=O)NCc4ccco4)c2C3=O)c1	.	42µM	.	?	.
COc1ccc(C(=O)NC2(C(F)(F)F)NC(=O)N(CCCc3ccccc3)C2=O)cc1OC (stereo unspecified)	.	26.7µM	.	.	.
CCCCCCCCNC(=O)C1CSCCS(=O)(=O)N1Cc1ccc(OC)cc1 (stereo unspecified)	.	/	/	/	/
Cc1ccc(NC(=O)c2cccc3c2-c2ccccc2C3=O)c(C)c1	.	/	/	/	/
CCOc1cc(/C=N/Nc2ccc(S(=O)(=O)Nc3ccccc3C(=O)O)cc2[N+](=O)[O-])cc(Cl)c1O	.	7.52µM	/	/	.
Cc1ccc(SCc2[nH]nc3c2C(c2ccco2)C(C#N)=C(N)O3)cc1 (stereo unspecified)	.	9.5µM	.	.	.
COC(=O)[C@]1(CNC(=O)c2cc(F)ccc2F)CC(=O)N(C)[C@@H]1c1ccccc1	.	/	/	/	/
O=c1c2cc3cc(Cl)ccc3nc2ncn1CCc1c[nH]c2ccccc12	.	/	/	/	/
CN=CC1=C(O)c2ccccc2C1=O	.	.	.	.	.
O=C(Cn1sc2ccccc2c1=O)Nc1ccccc1	?	1.19µM	/	/	7.08µM
CCOC(=O)c1sc(NC(=O)CSc2n[nH]c(-c3ccccc3)n2)c(C#N)c1C	.	3.77µM	.	.	.
Cc1ccc(C(=O)Cn2cnc3ccccc3c2=O)cc1	.	30µM	.	.	.
O=C(Nc1nc2ccc(F)cc2s1)c1nc(S(=O)(=O)Cc2ccccc2)ncc1Cl	.	/	?	.	.
Cc1ccc(S(=O)(=O)CCC(=O)Nc2cccc(C)c2)cc1	.	.	.	.	.
COc1ccc(N/N=C(/C#N)S(=O)(=O)C(C)(C)C)cc1	.	.	.	.	.
O=C(Nc1nc(-c2ccc(Cl)cc2)cs1)c1cccnc1	.	12µM	.	.	.
O=C(Nc1nnc(-c2ccncc2)s1)C1CCCO1 (stereo unspecified)	.	21µM	.	.	.
CN1CCc2cccc3c2[C@H]1Cc1ccc(O)c(O)c1-3	.	37.7µM!	35.5µM!	.	?
COc1ccc(NC(=O)Nc2nnc(Cc3ccc(OC)c(OC)c3)s2)cc1	.	.	.	?	.
COc1ccc([C@]23Cc4ccccc4C(O2)c2c(cc(C)n(Cc4ccccc4)c2=O)O3)cc1	/	/	/	.[12.7 µM]	/
Cc1[nH]nc2c1C(=O)CCC2	.	7.5µM	.	.	.
COc1ccc(C2=NOC(C)(c3nnc(-c4ccncc4)o3)C2)cc1 (stereo unspecified)	-60	.	.	/	.
CCCOc1cc(N)ccc1C(=O)OCCN(CC)CC	.	.	.	.	.
SMILES	PI4K2A inh	PLK1 PBD block	VDR inhibitor	KAT2A inh	GLS inh
COc1ccc(C(=O)/C=C/C(=O)N(Cc2ccc3c(c2)OCO3)C(C(=O)NC2CCCCC2)c2ccncc2)c(O)c1 (stereo unspecified)	.	.	.	.	.
COc1ccc(S(=O)(=O)N2CCCC(C(=O)NCc3ccccc3)C2)cc1 (stereo unspecified)	.	.	.	.	.
CC(=O)N1CCN(C(=O)c2ccc(-c3ccccc3Cl)o2)CC1	.	.	.	.	.
O=C(COc1ccc(Cl)cc1)Nc1nc(-c2ccncc2)cs1	.	9.5µM	?	.	.
C=C1C(=O)[C@]23[C@H](O)[C@H]1CC[C@H]2[C@@]12COC3(O)[C@H](O)[C@@H]1C(C)(C)CC[C@@H]2O	/	/	7.08µM	.	/
COc1ccc(C(=O)Nc2ccc([N+](=O)[O-])cn2)cc1OC	.	.	.	.	.
CN(C)N1C(N)=C(C#N)C(c2cccs2)C2=C1CCCC2=O (stereo unspecified)	.	30µM	.	.	.
CCC(=O)c1c(OCc2ccccc2)ccc2c(C)cc(=O)oc12	/	/	/	.	/
CCOC(=O)[C@@]12CN(C(=O)OC(C)(C)C)CC=C1N(Cc1ccc(OC)cc1)C(=O)[C@H]2CC(=O)NCC12CC3CC(CC(C3)C1)C2	.	/	/	/	/
CCOc1ccc(C=NNc2ccc(S(=O)(=O)Nc3ccccc3C(=O)O)cc2[N+](=O)[O-])cc1OC	.	?	.	?	.
Cc1ccccc1OCC(=O)NCC(=O)OC(c1ccccc1)c1ccccc1	/	/	.	/	/
N#Cc1ccc(C(=O)CSc2n[nH]c(=O)n2Cc2ccco2)cc1	.	.	.	.	?
COc1ccccc1Cc1c(-c2ccco2)nc2ccc(Br)cn12	.	13µM	/	/	.
O=C(N/N=C/c1cccnc1)c1ccc(Cl)c(Cl)c1	.	.	.	/	.
COc1cc(NS(=O)(=O)c2ccc(Nc3nc(-c4ccccc4)cs3)cc2)nc(OC)n1	.	27µM	.	.	?
Cc1cc(C)cc(NC(=O)C(NCCN2CCOCC2)c2ccccc2)c1 (stereo unspecified)	.	24µM	?	.	.
COc1cccc(/C=N/n2c(C3CCCCC3)n[nH]c2=S)c1	.	21µM	.	.	.
CCCCCCCCN1C(=O)[C@@H](CC(=O)NCCCC)C[C@@]2(C(=O)OC)C1=C[C@H](COCc1ccccc1)O[C@@H]2C	.	/	/	/	/
C/C=C/Cn1c(SCc2ccc(C)cc2)nc2c1c(=O)[nH]c(=O)n2C	.	21.2µM	?	.	.
Cc1cccc(N2CCN(C(=O)c3ccccc3NC(=O)C3=CSCCO3)CC2C)c1 (stereo unspecified)	.	24µM	?	.	.
COc1ccc(C(=O)C[n+]2ccccc2C)cc1	.	5.97µM	31.6µM	.	?
Cc1ccc(-c2c(C#N)c(N)nc3c2CCCC3)o1	.	.	.	.	.
O=C(NCc1ccco1)C(c1ccco1)N(Cc1cccs1)C(=O)Cn1nnc2ccccc21 (stereo unspecified)	.	.	.	.	.
O=C(NC1CCCCN(Cc2ccc(Cl)cc2)C1=O)c1cccs1 (stereo unspecified)	.	/	/	/	/
O=C(NC1CCSC1=O)c1ccc(Oc2cccc(C(F)(F)F)c2)nc1 (stereo unspecified)	.	21.2µM	.	.	.
SMILES	PI4K2A inh	PLK1 PBD block	VDR inhibitor	KAT2A inh	GLS inh
O=C1c2ccccc2-c2onc3ccc(NCCCn4ccnc4)c1c23	.	1.5µM	.	.	.
CC(C)OC(=O)C(C(=O)OC(C)C)=C1SC=CS1	.	/	.	.	.
CC(=O)N1CCc2c1cccc2S(=O)(=O)NC(CC(C)C)C(=O)Nc1ccccc1C (stereo unspecified)	.	/	/	/	/
COC(=O)c1ccccc1NC(=O)CSc1n[nH]c(-c2cccnc2)n1	.	21.2µM	.	.	.
CC(=O)c1ccc(S(=O)(=O)Nc2ccc(-c3cn4c(C)csc4n3)cc2)cc1	.	/	25.1µM	.	.
O=C(NN=Cc1ccc(O)cc1)c1cc(-c2ccc(Cl)cc2)n[nH]1	.	/	/	/	/
COc1ccc(OC)c(S(=O)(=O)N2CCCCC2C(=O)N2CCN(c3ccccc3F)CC2)c1 (stereo unspecified)	.	/	/	/	/
CCCCCCCCCCCCCCCC(=O)OCC(COP(=O)(O)OCC[N+](C)(C)C)OC(=O)CCCCCCCCCCCCCCC (stereo unspecified)	/	/	.	.	.
N#Cc1ccc(OCC(=O)Nc2nc(-c3ccncc3)cs2)cc1	.	.	.	.	.

Screens deposited in PubChem BioAssay by National Center for Advancing Translational Sciences (NCATS).
